# In the library only some 17% were active in any assay of this set; here they are far more common.
# TDP1 cell CPT: growth inhibition of DT40 Tdp1-/-;hTDP1 cells with camptothecin (screen for TDP1 inhibitors); 420,000 tested, 12% active; Potency, µM (titrated, usually from 46.2 µM), inactives show at the top dose activity change, negative = growth inhibition, most hits filed as inhibitors; chicken DT40 Tdp1-/-;hTDP1 cells + 20 nM CPT, ATP luminescence, 48 h; also: % is scaled to controls: 0 for no effect and ±100 for the full control effect; nearly all actives have a fitted effect of over 55% in size
#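 Cell growth measured by CellTiter-Glo luminescence after a minimum 48 h, 37 C compound exposure with 20 nM CPT in Tdp1-knockout DT40 cells stably expressing hTDP1, seeded 400/well; qHTS titration format.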
# TDP1 cell noCPT: qHTS for Inhibitors of human tyrosyl-DNA phosphodiesterase 1 (TDP1): qHTS in cells in absence of CPT. 420,000 tested, 15% active. Potency, µM (top dose mostly 46.2 µM), for inactives: top-dose activity change, negative = growth inhibition, hits mostly inhibitors. DT40 Tdp1-/- hTDP1 cells, no CPT, ATP luminescence, 48 h; also: % is scaled to controls: 0 for no effect and ±100 for the full control effect; nearly all actives have a fitted effect of over 55% in size
#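 A cellular qHTS used chicken DT40 cells lacking endogenous Tdp1 but carrying stably transfected human TDP1. Compounds were applied without camptothecin, and cell growth kinetics were judged by ATP-dependent luminescence after ≥48 hr.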
# TGFb inhibitor: inhibitors of TGF-b signaling | HepG2 CAGA-GFP TGF-b/SMAD3 reporter, GFP fluorescence, 18 h; TGF-beta stimulated, 500 pg/mL final | Potency, µM (top dose mostly 46.1 µM), for inactives: top-dose activity, negative = inhibition, most hits filed as inhibitors | 410,000 tested, 1.2% active | AID 588855; also: % is scaled to controls: 0 for no effect and ±100 for the full control effect; nearly all actives have a fitted effect of over 65% in size
#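 TGF-beta reporter screen: HEPG2 CAGA-GFP, 1% FBS, 500 pg/mL TGF-beta final, 18 h; per-cell GFP summed per well; curves fitted and categorized by class.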
# ATXN2 expr inh: inhibitors of ATXN2 expression; 360,000 tested, 0.72% active; Potency, µM (titrated, usually from 57 µM), for the others: top-dose activity change, negative = inhibition, usual class: inhibitors; HEK-293 ATXN2-luciferase reporter, luminescence, 24 h; AID 1745845; also: % is scaled to controls: 0 for no effect and ±100 for the full control effect; nearly all actives have a fitted effect of over 55% in size
#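 qHTS (up to 57 uM final) was run with 24 h compound exposure of reporter cells at 37 °C. Each well was multiplexed: SteadyGlo luminescence measured ATXN2-luciferase expression after a fluorogenic Gly-Phe-AFC viability readout (25 uM final).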
# S2 tox: reduces viability in counter-screen for ATXN expression inhibitors | 400,000 tested, 0.49% active | S2 cells (HEK-293 line with an ATXN2-luciferase reporter) viability, CellTiter-Fluor protease fluorescence, 24 h | Potency, µM (top dose mostly 56.7 µM), actives largely listed as cytotoxic; also: nearly all actives have a fitted effect of over 40% in size
# HepG2 viability: HepG2 cytotoxicity, counter-screen for TGF-b inhibitors. HepG2 CAGA-GFP viability, ATP luminescence, 18 h. Potency, µM (top dose mostly 46.1 µM), without a hit: top-dose activity change, negative = cytotoxicity, actives largely listed as cytotoxic. 410,000 tested, 0.76% active
#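 CellTiter-Glo luminescence gave cytotoxicity after 18 hours at 37 degrees C. The cells were HepG2 CAGA-GFP in 1% FBS DMEM, stimulated with 500 pg/mL TGF-beta after compound addition. %Activity was normalised to no-cell wells (complete cell-killing) and DMSO (no toxicity), and curves were fitted and classified.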
# Starred values were filed as active, the others as inactive; i = inactive; u = inconclusive; x = not tested or not shown; ! = not confirmed by another sample. Calls follow the shape of the dose curve; as a rule, active = well fitted curve in the direction sought with a large enough effect; inconclusive = small, poorly fitted or top-dose-only effect, or another doubt; inactive = no such curve, though single readings can be large; an effect the other way counts as inactive or inconclusive. Potency is read from the fitted curve at half-maximal effect.
SMILES,TDP1 cell CPT,TDP1 cell noCPT,TGFb inhibitor,ATXN2 expr inh,S2 tox,HepG2 viability
CC(C)(C)NC(=O)[C@@H]1CN(Cc2cccnc2)CCN1C[C@@H](O)C[C@@H](Cc1ccccc1)C(=O)N[C@H]1c2ccccc2C[C@H]1O,u,11.9µM*!,22.8%,-4.8%,i,-16.5%
O=C(c1ccc(NS(=O)(=O)c2cccc(C(F)(F)F)c2)cc1)N1CCCC1,17.3%,7.5%,-13.3%,-8.2%,i,-6.3%
O=C(CSC1=Nc2ccccc2N=C(c2ccc(F)cc2)C1)Nc1cc(F)ccc1F,u,u,3.2%,5.7%,i,-0.3%
CCn1c(COc2ccc(Cl)cc2)nnc1SCc1ccc(C#N)cc1,-2.4%,u,5.1%,-6.3%,i,-11.4%
COCCN1C(=O)C(=O)/C(=C(/O)c2ccc(S(=O)(=O)N3CCOCC3)cc2)C1c1cccc(Cl)c1 (stereo not given),-2.1%,0.5%,-10.8%,-0.5%,i,-0.4%
CCN(CC)CCNC(=S)Nc1ccc2nc(N3CCCC3)cc(C)c2c1,13µM*,10.3µM*,3.7%,u,i,-20.9%
Cc1cnn(C(=S)NCCc2ccccc2)c1,u,u,-6.9%,57.7%,i,-34.2%
O=C(Nc1ccc(C(=O)N2CCCC2)cc1)c1ccccc1Br,-7.6%,-5.4%,0.0%,-19.4%,i,-39.4%
CN(C(=O)COC(=O)c1ccc(S(=O)(=O)N2CCOCC2)cc1)c1ccccc1,2.7%,-15.0%,0.9%,4.4%,i,-9.1%
COc1ccc(Oc2ncc3nc(C)c(=O)n(-c4ccc(OC)cc4)c3n2)cc1,0.3%,u,x,x,x,x
O=C1OC(c2ccc(F)cc2)=N/C1=C\c1ccc(Br)o1,u,13µM*,21.2%,-16.1%,i,-1.0%
COc1ccccc1C1NC(c2ccc3c(c2)OCO3)=CC(c2cc(Cl)ccc2O)N1 (stereo not given),7.94µM*,3.98µM*,u,x,x,-30.2%
COc1cccc(CNc2ccc([N+](=O)[O-])cc2C)c1,u,18.4µM*,-2.4%,10.7%,i,-3.5%
CCOC(=O)C1=CN(Cc2cccc(F)c2)S(=O)(=O)NC1c1ccc(F)c(Cl)c1 (stereo not given),u,u,15.8µM*,u,i,-48.0%
O=C(CCc1nc2ccccc2c(=O)[nH]1)NCCN1C(=O)S/C(=C\c2ccc(OC(F)F)cc2)C1=O,u,18.4µM*,3.7%,11.0%,i,10µM*
Cc1cccc2c1-c1sc(C(=O)N(C)c3cccc(C(F)(F)F)c3)cc1CO2,u,23.1µM*,14.0%,3.8%,i,-1.2%
O=C(Nc1ccc(Cl)cc1)Nc1nc(-c2ccccc2)cs1,u,-19.4%,u,-17.3%,u,-6.6%
COC(=O)c1ccc(-c2ccc(OC)c([C@H]3[C@H]4C=CC[C@@H](C)[C@@H]4C(=O)N3Cc3ccccc3)c2)cc1,5.8µM*,6.51µM*,-15.7%,-8.4%,i,-2.8%
CCOc1ccc(C(=O)OC(C)C(=O)N2CCN(Cc3ccccc3)CC2)cc1 (stereo not given),16.4µM*,18.4µM*,-6.3%,-15.9%,i,0.6%
CCN(CC)S(=O)(=O)c1ccc(C)c(NC(=O)/C=C/c2cccs2)c1,20.6µM*,13µM*,-4.9%,-12.6%,u,-10.0%
O=C(/C=C/c1ccc(S(=O)(=O)N2CCOCC2)cc1)NCc1ccc(Cl)cc1,u,18.4µM*,0.5%,-0.9%,i,-24.8%
Cc1nn(CC(=O)Nc2ccc(Cl)cc2)c(=O)c2cc(-c3ccccc3)nn12,u,u,-3.9%,-32.8%,i,-1.1%
CS(=O)(=O)Nc1ccccc1C(=O)Nc1cccc(Cl)c1,u,23.1µM*,u,-6.0%,i,-22.3%
O=C(N=Nc1c(O)[nH]c2ccccc12)c1ccccc1NS(=O)(=O)c1cccs1,16.4µM*,-29.2%,-4.0%,-5.3%,i,-15.0%
O=S(=O)(c1cccc2ccccc12)N1CCC2CC1c1cc(-c3ccc(F)cc3)ccc12 (stereo not given),u,u,1.5%,-14.7%,i,-15.3%
CN(CC1CCOCC1)C(=O)CC1C(=O)NCCN1C/C=C/c1ccccc1 (stereo not given),24.4%,-16.3%,30.8%,12.2%,i,7.2%
